PubChem BioAssay
Active and inactive are the calls of the source. Unless noted, the rule behind the calls is not given here.

How the values were obtained:
[1] = HepG2 liver cancer cell viability effects, profiling panel, resazurin fluorescence, 24 h, PK04 Diversity Set (AID 1172); settings: higher = more signal
[2] = basal S. cerevisiae growth modulation, no modifier, primary screen, OD600, strain BY4716, 24 h, basal condition (AID 1173); settings: OD600, 24 h, higher = more signal, called active from +8 up or from −8 down
[3] = MM1S myeloma cell viability, profiling panel, resazurin fluorescence, basal, 24 h, PK04 Diversity Set (AID 1174); settings: higher = more signal, called active from +8 up or from −8 down;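 note: MM1S multiple myeloma cell line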
[4] = molecular target: Dihydroorotate dehydrogenase (quinone), mitochondrial (Plasmodium falciparum (isolate 3D7)) (UniProt Q08210); experiment: PfDHODH enzyme inhibitors, primary screen, biochemical, C-terminal His tag, absorbance 600 nm (AID 1175); settings: DCIP absorbance 600 nm, higher = more signal, called active from +8 up or from −8 down;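 note: recombinant parasite enzyme with a five histidine tag at its C terminus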
[5] = P. aeruginosa biofilm formation inhibitors, primary screen, strain PAO1, LB-PBS medium, absorbance 600 nm (AID 1176); settings: P. aeruginosa PAO1 growth/biofilm, A600, 12 h; higher = more signal
[6] = S. cerevisiae RM11-1a growth modifiers, primary screen, strain RM11-1a, OD600, basal, 24 h (AID 1177); settings: OD600, 24 h, higher = more signal, called active from +8 up or from −8 down;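 note: cultures grown under basal conditions with no added stressor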
[7] = E. coli acrAB mutant growth effects, primary screen, E. coli filamentation inducers, strain DRC39, OD650, 24 h (AID 1178); settings: higher = more signal, called active from +8 up or from −8 down;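 note: growth measured as culture turbidity by optical density at 650 nm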
[8] = E. coli acrAB mutant growth effects, primary screen, E. coli filamentation inducers, strain DRC39, OD650, 48 h (AID 1179);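 note: screen aims at cell division blockers that make cells filament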; settings: E. coli DRC39 delta-acrAB growth, higher = more signal, called active from +8 up or from −8 down
[9] = RPMI8226 myeloma cell viability, profiling panel, resazurin fluorescence, basal, 24 h, PK04 Diversity Set (AID 1180); settings: higher = more signal;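 note: RPMI8826 multiple myeloma cell line at 5000 cells per well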
[10] = molecular target: E3 ubiquitin-protein ligase XIAP (Homo sapiens) (UniProt P98170); experiment: XIAP binders, primary screen, biophysical, small-molecule microarray, fluorescence 635 nm (AID 1181); settings: small-molecule microarray binding, higher = more signal;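 note: score merges 667 nm emission and signal to noise over triplicate slides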
[11] = test system: XIP peptide (Xip251-270) binding; experiment: small-molecule binders of XIP peptide, primary screen, biochemical, small-molecule microarray, fluorescence 635/667 nm, 0.1 µg/mL protein (AID 1182); settings: fluorescent protein binding, 635 nm, higher = more signal, called active from +8 up or from −8 down
XIP peptide (Xip251-270) = experiment: small-molecule binders of XIP peptide, primary screen, biochemical, small-molecule microarray, fluorescence 635/667 nm, 0.5 µg/mL protein (AID 1183); settings: small-molecule microarray binding, fluorescence 635 nm; higher = more signal
[12] = Plasmodium falciparum growth inhibition, primary screen, strain 3D7, DAPI fluorescence, 100 nL (AID 1184);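 note: parasites grown inside human red blood cells in medium with human serum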; settings: P. falciparum 3D7 growth, 3 d, higher = more signal
[13] = molecular target: Homeobox protein Hox-A13 (Mus musculus) (UniProt Q62424); experiment: inhibitors of HoxA13-DNA binding, primary screen, biochemical, fluorescence polarization, labeled oligonucleotide (AID 1185); settings: 15 min, higher = more signal, called active from +8 up or from −8 down
[14] = inhibitors of hydroxyurea-induced Chk1 phosphorylation, primary screen, imaging, HeLa, phospho-Chk1 antibody, percent positive cells (AID 1186); settings: hydroxyurea-induced phospho-Chk1 immunofluorescence imaging, higher = more signal
[15] = inhibitors of hydroxyurea-induced Chk1 phosphorylation, primary screen, imaging, HeLa, phospho-Chk1 nuclear intensity (AID 1187); settings: hydroxyurea-induced phospho-Chk1 immunofluorescence imaging, higher = more signal

Chain of E3 ubiquitin-protein ligase XIAP (Homo sapiens) (P98170 whole entry, looked up): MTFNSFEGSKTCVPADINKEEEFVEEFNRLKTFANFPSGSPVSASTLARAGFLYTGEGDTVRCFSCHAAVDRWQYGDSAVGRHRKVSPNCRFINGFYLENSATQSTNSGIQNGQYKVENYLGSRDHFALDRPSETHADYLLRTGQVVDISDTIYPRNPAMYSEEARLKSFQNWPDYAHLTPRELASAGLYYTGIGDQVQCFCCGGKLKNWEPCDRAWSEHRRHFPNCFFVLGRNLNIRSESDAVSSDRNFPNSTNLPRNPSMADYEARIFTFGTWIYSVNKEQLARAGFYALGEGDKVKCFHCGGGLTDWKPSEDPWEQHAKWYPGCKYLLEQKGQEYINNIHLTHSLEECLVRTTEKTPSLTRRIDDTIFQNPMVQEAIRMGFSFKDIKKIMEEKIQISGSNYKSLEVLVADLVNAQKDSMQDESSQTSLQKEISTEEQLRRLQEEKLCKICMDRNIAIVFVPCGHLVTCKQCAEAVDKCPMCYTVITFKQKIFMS
Chain of Dihydroorotate dehydrogenase (quinone), mitochondrial (Plasmodium falciparum (isolate 3D7)) (Q08210 whole entry, looked up): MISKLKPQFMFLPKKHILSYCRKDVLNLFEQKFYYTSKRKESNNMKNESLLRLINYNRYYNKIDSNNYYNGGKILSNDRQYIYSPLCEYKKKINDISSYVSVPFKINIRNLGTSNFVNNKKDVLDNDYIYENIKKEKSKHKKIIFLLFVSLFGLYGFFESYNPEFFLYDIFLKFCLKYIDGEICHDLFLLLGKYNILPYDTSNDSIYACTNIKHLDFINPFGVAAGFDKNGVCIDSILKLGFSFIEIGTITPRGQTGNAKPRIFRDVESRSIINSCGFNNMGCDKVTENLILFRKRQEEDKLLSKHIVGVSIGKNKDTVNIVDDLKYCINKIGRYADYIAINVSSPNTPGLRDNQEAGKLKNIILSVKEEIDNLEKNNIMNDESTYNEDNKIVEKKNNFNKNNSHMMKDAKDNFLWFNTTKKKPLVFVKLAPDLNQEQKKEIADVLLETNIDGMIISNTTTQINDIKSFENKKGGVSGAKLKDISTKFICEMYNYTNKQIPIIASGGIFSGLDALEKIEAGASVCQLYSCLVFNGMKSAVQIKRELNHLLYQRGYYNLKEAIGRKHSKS
Chain of Homeobox protein Hox-A13 (Mus musculus) (Q62424 whole entry, looked up): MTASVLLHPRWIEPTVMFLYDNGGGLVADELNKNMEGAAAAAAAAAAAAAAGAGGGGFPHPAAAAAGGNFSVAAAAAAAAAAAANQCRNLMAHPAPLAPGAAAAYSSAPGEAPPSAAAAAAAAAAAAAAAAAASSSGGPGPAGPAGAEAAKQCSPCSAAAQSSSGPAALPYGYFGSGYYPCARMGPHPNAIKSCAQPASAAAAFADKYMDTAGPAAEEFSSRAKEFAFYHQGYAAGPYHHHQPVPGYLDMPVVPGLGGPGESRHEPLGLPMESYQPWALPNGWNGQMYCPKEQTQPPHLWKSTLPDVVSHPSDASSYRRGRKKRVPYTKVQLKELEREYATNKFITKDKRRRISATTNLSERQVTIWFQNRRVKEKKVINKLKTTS

Row | SMILES | z-score [1] | z-score [2] | z-score [3] | composite z-score [4] | z-score [5] | z-score [6] | z-score [7] | z-score [8] | z-score [9] | composite z-score [10] | composite z-score [11] | composite z-score (XIP peptide (Xip251-270)) | z-score [12] | z-score [13] | z-score [14] | z-score [15]
1 | COc1ccc([Si](C)(C)[C@@H]2[C@@H](CCO)O[C@]3(C(=O)N(Cc4ccc(N5C(=O)COc6ccccc65)cc4)c4ccccc43)[C@H]2C)cc1 | -1.59 | 1.54 (inactive) | -2.01 (inactive) | -0.0524 (inactive) | 2.5 (inactive) | 4.73 (inactive) | -0.238 (inactive) | -0.639 (inactive) | -3.64 | -0.0559 | 0.906 (inactive) | 0.811 | -2.81 | -2.08 (inactive) | -0.591 (inactive) | -1.55 (inactive)
2 | CCOc1cc(C(O)C2C=CC3C(=O)N(c4ccccc4)C(=O)C3N2Nc2ccccc2)ccc1O (centres undefined) | -0.147 | -2.46 (inactive) | -1.07 (inactive) | 0.392 (inactive) | 1.1 (inactive) | 1.16 (inactive) | -0.345 (inactive) | -0.649 (inactive) | -0.0963 | -0.189 | 0.497 (inactive) | 0.221 | -0.033 | -4.03 (inactive) | -0.516 (inactive) | -0.835 (inactive)
3 | CC(=O)NCCCC[C@@H]1NC(=O)[C@@H]2C[C@H](C(=O)NCCCCCCNC(=O)CS)[C@H](c3cccc(OCCO)c3)N2C1=O | -0.396 | 0.174 (inactive) | -0.449 (inactive) | -0.424 (inactive) | 0.752 (inactive) | -0.407 (inactive) | 0.293 (inactive) | 0.367 (inactive) | -1.05 | -0.0791 | 0.732 (inactive) | 0.669 | -0.523 | -4.5 (inactive) | -0.223 (inactive) | -0.0198 (inactive)
4 | Cc1ccc(S[C@]2(C(=O)NCCN3CCOCC3)CC(=O)N(Cc3ccccc3Cl)[C@@H]2c2ccc(CO)cc2)cc1 | 0.286 | -0.709 (inactive) | 1.04 (inactive) | -0.245 (inactive) | 0.621 (inactive) | 0.381 (inactive) | 0.381 (inactive) | 0.237 (inactive) | 0.958 | 0.0428 | -0.255 (inactive) | 0.686 | -1.47 | -4.04 (inactive) | -0.114 (inactive) | -0.121 (inactive)
5 | O=C(c1ccccc1)N1Cc2ccccc2[C@@H]2OC(c3ccc(OCCCO)cc3)=N[C@]2(Cc2ccccc2)C1=O | -0.448 | -0.485 (inactive) | -1.79 (inactive) | 0.369 (inactive) | 2.05 (inactive) | 0.843 (inactive) | -0.273 (inactive) | -0.749 (inactive) | -2.49 | -0.102 | 1.67 (inactive) | 0.576 | -2.2 | 1.01 (inactive) | 0.103 (inactive) | -0.3 (inactive)
6 | COCCOC(=O)N1C(=O)[C@@]2(c3cc(C#Cc4ccc(OC)cc4)ccc31)[C@H](C(N)=O)[C@H]1C(=O)O[C@H](c3ccccc3)[C@H](c3ccccc3)N1[C@@H]2c1ccccc1OCCO | -0.483 | 1.06 (inactive) | -2.17 (inactive) | 0.361 (inactive) | 2.94 (inactive) | 1.5 (inactive) | -0.688 (inactive) | -0.469 (inactive) | -2.68 | 0.0748 | 1.85 (inactive) | 0.888 | -2.04 | -1.77 (inactive) | -0.111 (inactive) | -0.559 (inactive)
7 | CCc1oc(CC[C@@H](CO)NC(=O)NCCn2cc(C3(O)CCCCC3)nn2)c(C(=O)OC)c1C(=O)OC | -0.676 | -1.16 (inactive) | -0.658 (inactive) | -0.32 (inactive) | -0.109 (inactive) | -0.298 (inactive) | -0.247 (inactive) | -0.64 (inactive) | -0.626 | -0.0078 | 1.53 (inactive) | 0.875 | -0.397 | -3.56 (inactive) | 0.259 (inactive) | -0.0163 (inactive)
8 | C=CCNC(=O)[C@@H]1[C@H]2C(=O)O[C@H](c3ccccc3)[C@H](c3ccccc3)N2[C@H](c2ccccc2OCCO)[C@@]12C(=O)N(C(=O)OCCOC)c1ccc(C#CCNC(N)=O)cc12 | -0.359 | 0.808 (inactive) | -0.0716 (inactive) | 0.0199 (inactive) | 1.1 (inactive) | 1.43 (inactive) | 0.404 (inactive) | 0.703 (inactive) | 0.122 | 0.171 | 0.347 (inactive) | 0.66 | -0.531 | -1.84 (inactive) | -0.189 (inactive) | -0.159 (inactive)
9 | COCCOC(=O)N1C(=O)[C@@]2(c3cc(C#CC4=CCCCC4)ccc31)[C@H](C(=O)Nc1nc3ccccc3s1)[C@H]1C(=O)O[C@H](c3ccccc3)[C@H](c3ccccc3)N1[C@@H]2c1ccccc1OCCO | 0.444 | 0.794 (inactive) | -0.386 (inactive) | 1.37 (inactive) | 1.16 (inactive) | 1.99 (inactive) | -0.653 (inactive) | -0.883 (inactive) | -0.575 | -0.05 | 0.494 (inactive) | 0.698 | -2.04 | 1.67 (inactive) | -0.169 (inactive) | -0.114 (inactive)
